Among the data in the supplement of paper PMC6555819 are PBM binding z-score values, retold here.

Assay in all cases: PBM binding z-score (relative to random genomic background probes); higher = stronger binding; sequences stand for … in GC…GCGATTGACAGCGTAGAATGAAGG
The subject of assay [1] is FXR:RXRa (NR concentration 270 nM, RXRa partner concentration 90 nM). The essentials: (§1)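 Each nuclear receptor dimer, without ligand, was incubated for 1 h on custom Agilent 4×180K protein-binding microarrays. Binding was detected with antibodies against each partner (one per run), and scanned fluorescence was regression-normalized. The binding z-scores are referenced to random human genomic background probes.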

In assay [2] the test system is LXRa:RXRa (NR concentration 270 nM, RXRa partner concentration 90 nM). The procedure, abridged: as §1
For assay [3], the system named is LXRa homodimer (NR concentration 270 nM). The essentials: as §1
Assay [4] relates to LXRb:RXRa (NR concentration 270 nM, RXRa partner concentration 90 nM). The essentials:
as §1

In assay [5] the test system is LXRb homodimer (NR concentration 270 nM). The procedure, abridged:
as §1

The test system of assay [6] is PPARa:RXRa (NR concentration 270 nM, RXRa partner concentration 90 nM). The essentials:
as §1

In assay [7] the test system is PPARg:RXRa (NR concentration 180 nM, RXRa partner concentration 90 nM). The essentials: as §1
Assay [8] relates to PPARg:RXRa 270nM:90nM, anti-RXR (NR concentration 270 nM, RXRa partner concentration 90 nM). The procedure, abridged:
as §1

The subject of assay [9] is PPARg:RXRa 30nM:10nM, anti-RXR (NR concentration 30 nM, RXRa partner concentration 10 nM). The procedure, abridged:
as §1

The test system of assay [10] is PPARg:RXRa 90nM:30nM, anti-RXR (NR concentration 90 nM, RXRa partner concentration 30 nM). The procedure, abridged: as §1
Assay [11] relates to PPARg:RXRa DBDmut IVT, anti-RXR (DBD mutation: RXRa K156A/R161A, NR concentration 270 nM, RXRa partner concentration 90 nM). The procedure, abridged:
as §1

Assay [12] relates to PPARg:RXRa IVT, anti-PPARg (NR concentration 270 nM, RXRa partner concentration 90 nM). The procedure, abridged:
as §1

For assay [13], the system named is PPARg DBDmut:RXRa IVT, anti-PPARg (DBD mutation: PPARg1 K132A/R137A, NR concentration 270 nM, RXRa partner concentration 90 nM). The procedure, abridged:
as §1

The subject of assay [14] is PPARg DBDmut IVT, anti-PPARg (DBD mutation: PPARg1 K132A/R137A, NR concentration 270 nM). The essentials:
as §1

Assay [15] has as its system PPARg homodimer (NR concentration 180 nM). The essentials:
as §1

For assay [16], the system named is PXR:RXRa (NR concentration 270 nM, RXRa partner concentration 90 nM). The essentials: as §1
Assay [17] concerns PXR homodimer (NR concentration 270 nM). The essentials:
as §1

The subject of assay [18] is RARa:RXR (NR concentration 270 nM, RXRa partner concentration 90 nM). The essentials:
as §1

In assay [19] the test system is RARa homodimer (NR concentration 270 nM). The essentials:
as §1

Assay [20] relates to RARb:RXRa (NR concentration 270 nM, RXRa partner concentration 90 nM). The procedure, abridged:
as §1

As to TAGCCTAGGTCATGGGCCAGTACACCACGCGAAC, the PBM binding z-score in assay [1] was found to be 4.77; in assay [2], 3.08; in [3] it was 0.269; in assay [4], 2.41; in assay [5], 0.439; in assay [6] it was 4.05. Moreover, the PBM binding z-score in assay [7] worked out at 3.9; in assay [8], 3.76; in assay [9], 1.09; in assay [10] it was 2.8; in assay [11], 1.78; in [12], 3.17. In addition, the PBM binding z-score in assay [13] was 1.24; in assay [14] it was -0.494; in [15], 1.72; in [16] it was 1.62; in assay [17] it was -0.215; in assay [18], 2.77. The PBM binding z-score in assay [19] amounted to 0.343; in [20] it was 3.92.
Consider CCTAGTCGGTCAAGGTCACACACGCTATAGGTAC, for which the PBM binding z-score in assay [1] is 4.93; in assay [2], 4.51; in [3], 2.64; in [4], 3.94; in assay [5], 1.16; in assay [6] it was 4.61. The PBM binding z-score came out at 4.76 in [7]; 4.67 in [8]; 2.13 in [9]; 3.88 in assay [10]; 4.58 in assay [11]; 5.27 in assay [12]. For the same sequence, the PBM binding z-score in assay [13] is 0.742; in assay [14], 0.895; in assay [15] it was 3.81; in assay [16], 4.4; in assay [17], 1.97; in assay [18], 4.9. Besides, the figures for the PBM binding z-score in assay [19] and in assay [20] were 2.62 and 4.51, respectively.
For CCGACTGGGGCATTAGGTTACCATAAGCCAGCCC, the PBM binding z-score is -0.253 in assay [1]; 0.617 in assay [2]; -0.377 in assay [3]; 0.144 in [4]; -1.38 in assay [5]; 1.12 in assay [6]. The PBM binding z-score came out at 2.09 in assay [7]; 2.4 in assay [8]; 0.389 in [9]; 1.44 in [10]; 4.18 in assay [11]; 4.74 in assay [12]. Besides, the PBM binding z-score is 1.31 in assay [13]; -0.339 in assay [14]; 0.243 in [15]; -0.496 in assay [16]; -0.542 in assay [17]; 0.173 in assay [18]. Besides, the PBM binding z-score in assay [19] was -0.742; in assay [20] it was 0.848.
For CGTCCAAGGTCAAAAGTCAGTGAAGAGATGACGG, the PBM binding z-score was 6.47 in assay [1]; 5.19 in assay [2]; 0.641 in [3]; 3.79 in [4]; 1.42 in assay [5]; 5.14 in [6]. Besides, the PBM binding z-score in assay [7] stood at 5.67; in assay [8], 5.87; in [9], 3.41; in assay [10], 5; in assay [11], 2.6; in [12] it was 3.24. Moreover, the PBM binding z-score in [13] is 0.212; in assay [14] it was -0.048; in [15], 1.17; in assay [16], 3.92; in [17] it was 0.638; in [18] it was 4.84. Moreover, the PBM binding z-score in [19] is 0.448; in [20] it was 4.63.
Regarding TCTCGGTGGACACGAAGGTCAGAGCTTTCCAGAG, the PBM binding z-score in assay [1] was 0.952; in assay [2], 0.962; in assay [3], 0.157; in [4], 1.36; in assay [5], -0.833; in assay [6] it was 2.04. Further, the PBM binding z-score in assay [7] was 0.78; in assay [8], 2.38; in assay [9], 2.3; in assay [10] it was 2.3; in assay [11], 1; in assay [12] it was 0.976. Also, the PBM binding z-score in assay [13] was -1.18; in [14], -1.31; in assay [15], 0.842; in assay [16], 1.38; in [17], -0.107; in assay [18] it was 1.55. In addition, the PBM binding z-score in assay [19] is -0.711; in assay [20] it was 2.57.
ATACCAAGGTGACCGTGAGGTCGTTGATACTAAC: the PBM binding z-score in assay [1] was 3.38; in assay [2], 2.05; in assay [3] it was 0.765; in assay [4] it was 2.02; in assay [5], -0.023; in assay [6] it was 2.4. In addition, the PBM binding z-score in assay [7] is 1.44; in [8] it was 1.39; in assay [9], 0.228; in [10] it was 0.726; in assay [11] it was 1.21; in assay [12] it was 2.77. Further, the PBM binding z-score in assay [13] worked out at 0.39; in assay [14] it was 0.266; in [15], 1.4; in assay [16], 3.8; in assay [17], 1.45; in assay [18], 3.05. Further, the PBM binding z-score was determined as 0.22 in [19] and 2.46 in assay [20].
For the sequence ATCGAAAGGTCGTGAGGGGAGTATACAGAAAGGC, the PBM binding z-score in [1] was found to be 5.36; in [2], 4.07; in assay [3], 0.475; in assay [4] it was 3.55; in assay [5], 1.22; in assay [6] it was 5.08. For the same sequence, the PBM binding z-score in assay [7] came out at 3.7; in assay [8], 4.21; in [9], 1.39; in [10], 3.1; in assay [11] it was 0.526; in assay [12], 2.01. The PBM binding z-score was found to be 1.57 in assay [13]; 0.649 in assay [14]; 2.22 in [15]; 2.99 in assay [16]; 0.725 in [17]; 3.78 in [18]. Besides, the PBM binding z-score was 0.753 in [19] and 4.03 in assay [20].
